Each structure is given as a SMILES string. About 25,000 (6.9%) of roughly 360,000 compounds were called active. Another 9% or so got no clear call; they are omitted. The entries come from a sample that favours actives as a whole. Unmarked numbers belong to inactive results. Calls come from the whole dose curve; as a rule, active = well fitted inhibition curve with a large enough effect; inconclusive = small, poorly fitted or top-dose-only effect; inactive = flat fitted curve, though single readings scatter.
Potency is the fitted concentration of half-maximal effect.

Sequence of Luciferin 4-monooxygenase (Photinus pyralis) (P08659 whole entry, looked up): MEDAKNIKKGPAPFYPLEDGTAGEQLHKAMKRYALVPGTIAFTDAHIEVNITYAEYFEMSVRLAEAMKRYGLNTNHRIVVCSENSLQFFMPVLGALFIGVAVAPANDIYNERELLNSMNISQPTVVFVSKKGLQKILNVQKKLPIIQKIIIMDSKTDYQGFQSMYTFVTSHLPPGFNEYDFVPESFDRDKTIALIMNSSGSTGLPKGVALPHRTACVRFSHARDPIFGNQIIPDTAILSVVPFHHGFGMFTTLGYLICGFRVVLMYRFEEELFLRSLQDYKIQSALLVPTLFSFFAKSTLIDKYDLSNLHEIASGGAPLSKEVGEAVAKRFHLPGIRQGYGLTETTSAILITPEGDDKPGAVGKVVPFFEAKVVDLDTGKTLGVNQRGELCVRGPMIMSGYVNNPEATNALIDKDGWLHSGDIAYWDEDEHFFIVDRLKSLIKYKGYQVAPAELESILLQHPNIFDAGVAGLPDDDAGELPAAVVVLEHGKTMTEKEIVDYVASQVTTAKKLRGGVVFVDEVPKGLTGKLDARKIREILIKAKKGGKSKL

This assay has as its target Luciferin 4-monooxygenase (Photinus pyralis) (UniProt P08659). Nature of the assay: qHTS profiling assay for firefly luciferase inhibitor/activator using purifed enzyme and Km concentrations of substrates (counterscreen for miR-21 project).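 For activity change, negative = inhibition: plate controls were vehicle for no effect and reference inhibitor for full effect.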 Note: nearly all actives have a fitted effect of over 55% in size. The following applies: purified FLuc, luminescence inhibition; series mostly up to 57.5 µM; activity change, negative = inhibition: at the top concentration. An outline of the steps:
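Biochemical qHTS of compounds, final roughly 60 µM downward over six points, against 10 nM purified firefly luciferase using Km concentrations of substrates (10 uM D-luciferin, 10 uM ATP) in Tris acetate pH 7.5 buffer; luminescence output.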
Turning to `O=C(CCCCn1c(=O)c2ccccc2n(CC(=O)Nc2cccc(C(F)(F)F)c2)c1=O)NCc1ccc2c(c1)OCO2`, the “activity change, negative = inhibition” value is 0.038%.

`CC(C(=O)NC1CCCC1)N1CCN(S(=O)(=O)c2ccccc2Cl)CC1` (stereo not drawn): the “activity change, negative = inhibition” value was -0.449%.

In the case of `COc1cccc2sc(Nc3nc(C)c(C(C)=O)s3)nc12`, the Potency was 6.75 µM (active).

Regarding `CC(C)(C)c1cc(C(=O)N/N=C/c2ccc([N+](=O)[O-])s2)n[nH]1`, the “activity change, negative = inhibition” value was -3.18%.

On to `c1ccc(-c2cc(-c3nnc4sc(-c5ccccn5)nn34)[nH]n2)cc1`, for which the Potency is 10.7 µM (active).

Turning to `O=C1NN(c2ccccc2)C(=O)/C1=C/c1ccc(-c2cccc(C(=O)O)c2)o1`, the Potency was 26.9 µM (active).

Regarding `COc1ccc(-c2cc(C(F)(F)F)nc(SCC(=O)N(C)Cc3ccccc3)n2)cc1OC`, the “activity change, negative = inhibition” value was -5.79%.

Consider `O=C(Nc1ccc2nc(SCC(=O)N3CCCc4ccccc43)sc2c1)c1ccc(Cl)cc1`, for which the “activity change, negative = inhibition” value is -16.4%.

`CCc1ccc(-n2nnc(-c3nc(-c4ccccc4)no3)c2C)cc1`: the Potency is 2.13 µM (active).

For the compound `Cc1c(CC(=O)NCCCCCC(=O)O)c(=O)oc2cc3occ(-c4ccccc4)c3cc12`, the Potency was 19 µM (active).

As to `CC(=O)Nc1ccc(NC(=O)CSc2nnnn2C2CCCCC2)cc1`, the “activity change, negative = inhibition” value is 1.81%.

As to `Cc1ccc(N2CC(NC(=O)Cc3cccs3)CC2=O)cc1` (stereo not drawn), the “activity change, negative = inhibition” value is -1.84%.

Take `CCc1ccccc1NC(=O)CSc1nc(C)c(C(=O)Nc2ccccc2)c(-c2ccc(Cl)cc2)c1C#N`: the “activity change, negative = inhibition” value is -0.825%.

Turning to `COc1ccccc1-c1nnc(SCC(N)=O)o1`, the “activity change, negative = inhibition” value was -3.36%.

Turning to `Cc1ccc(NC(=O)c2cccs2)cc1S(=O)(=O)N(C)C`, the Potency was 15.1 µM (active).

Regarding `Cc1sc(NC(=O)c2ccc3ncsc3c2)c(C(N)=O)c1C`, the Potency is 1.07 µM (active).

With `CCOc1ccccc1CNC(=O)c1cnc2c(-c3ccc(OCC)c(OCC)c3)c(C)nn2c1C`, the “activity change, negative = inhibition” value is -1.62%.

As to `CCOC(=O)c1ccc(NC(=O)CCS(=O)(=O)c2ccc3c(c2)oc(=O)n3C)cc1`, the “activity change, negative = inhibition” value was 1.12%.

With `CCOC(=O)c1c(C)[nH]c(C)c1S(=O)(=O)NCC(=O)NCc1cccc(C)c1`, the “activity change, negative = inhibition” value is -1.22%.

Regarding `CC(=O)Nc1cccc2c1[n+]([O-])c(C)c(C)[n+]2[O-]`, the “activity change, negative = inhibition” value was -0.147%.

For `CCC(=O)Nc1ccc2nc(SCC(=O)N3CCc4ccccc43)sc2c1`, the “activity change, negative = inhibition” value was -6.93%.

On to `Cc1ccc(NC(=O)CN2CCc3ccccc3C2)cc1C`, for which the “activity change, negative = inhibition” value was -21.8%.

With `N#Cc1ccccc1Sc1ccccc1C(=O)OCC(=O)NC1CCCCC1`, the “activity change, negative = inhibition” value was 0.881%.

As to `CC(=O)c1ccc(S(=O)(=O)NCCC(=O)N2CCN(c3ccccn3)CC2)cc1`, the “activity change, negative = inhibition” value is 1.49%.

Turning to `Cn1cnnc1SCC(=O)Nc1ccc(N2CCOCC2)cc1`, the “activity change, negative = inhibition” value was -16.7%.

With `COc1ccc(OC)c(NC(=O)Cn2c(=O)n(Cc3ccccc3)c(=O)c3ccccc32)c1`, the “activity change, negative = inhibition” value was -0.577%.

With `COC(=O)c1c(NC(=O)c2ccc(Cl)c(Cl)c2)sc2c1CCCC2`, the “activity change, negative = inhibition” value is 1.82%.

As for `COc1cccc(N2CCN(C(=O)CCCCCn3c(=O)[nH]c4ccccc4c3=O)CC2)c1`, the “activity change, negative = inhibition” value is 5.13%.

For `COc1ccc(CCNc2nc3c(-c4cccc(F)c4)nnn3c3ccccc23)cc1OC`, the “activity change, negative = inhibition” value is -2.73%.

For `CC1=C(c2ccc(Cl)cc2)S(=O)(=O)N=C1N1CCN(c2cc(C)ccc2C)CC1`, the “activity change, negative = inhibition” value was -4.39%.

Turning to `COc1ccc(/C=N/Nc2nc(-c3ccc(C)cc3)c(C#N)c(=O)[nH]2)cc1`, the “activity change, negative = inhibition” value was 2.09%.

Consider `CCCN1CCN(CCCNC(=O)Cn2nc(CC)n3c(cc4occc43)c2=O)CC1`, for which the “activity change, negative = inhibition” value was -5.38%.

For the compound `CCCc1cc(=S)n2c([nH]c3ccccc32)c1C#N`, the Potency is 19 µM (active).

Source of the values: PubChem BioAssay AID588342 (National Center for Advancing Translational Sciences (NCATS), 2011).
